NR3A LBD binder: modulates the human NR3A ligand-binding domain; hit rate 2.5% among 340,000; Tm shift relative to glycine control, % at 25 µM; NR3A LBD differential scanning fluorimetry, Tm shift; 0% = protein alone, 100% = glycine-bound protein; AID 1259313;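 active means melting temperature shift of at least 10% of the positive control shift, at one fixed dose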
AHR act: human AHR activation | AHR-responsive luciferase reporter cells, luminescence | activation, % at 5 µM | hit rate 2.5% among 320,000 | AID 2796; in the data active means activation above about 47%;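 further: 0% = vehicle wells and 100% = reference agonist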
SUMO Mot1 rescue: inhibitors of SUMOylation pathway: yeast Mot1-301 growth rescue. S. cerevisiae Mot1-301 growth rescue, ATP luminescence, 38.5C; percent above DMSO median, 100 means doubled. growth rescue, % at 18.8 µM. hit rate 1% among 320,000;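 active means every valid replicate shows activation above 250% relative to neutral control wells; inactive means the rest, any valid replicate at or below 250%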;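 further: OY570 slx delta 5 strain wells were the positive control but not used for scaling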
AI-2 QS modul: modulates the Vibrio harveyi AI-2 quorum sensing system. Vibrio harveyi JMH597 AI-2 luminescence/OD600 ratio, 9 h; hits give low values; strain lacks LuxN and CqsS sensors; 0 = neutral-control median. hit rate 0.4% among 300,000. AID 2094. activity change, % at 7.5 µM; in the data active means activity change below about -75%, passing the limit was not always enough;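 further: luminescence divided by OD600 gain over 9 h not by final OD600 alone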
H9c2 protect: modulators protecting cardiomyocytes from myocardial damage; H9c2 cardiomyocytes, H2O2 injury protection, ATPLite, 2 h; protection from H2O2 cell death, % at 20 µM; hit rate 0.63% among 360,000;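 active means compounds giving at least 50% protection of heart cells from peroxide-induced death in the single-dose screen, raw or plate-pattern-corrected value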;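 further: 0% = DMSO wells with peroxide and 100% = DMSO wells without peroxide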
NTR1 ag: agonists of human neurotensin receptor NTR1; activation, % at 20 µM; hit rate 0.17% among 330,000; NTR1-U2OS beta-arrestin-GFP spot imaging, agonist mode; P30989; AID 493036;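 active means activation at or above 40% of the spot to cytoplasm intensity ratio, with at least 20 cells analyzed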;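 further: 0% = DMSO without peptide and 100% = 100 nM NTR1 peptide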
AHR act confirm: confirmation of human aryl hydrocarbon receptor activators | human cells, AHR-responsive luciferase reporter, luminescence | activation, % at 9 µM | hit rate 87% among 2,300 | shares compounds with AHR act; in the data active means activation above about 49%;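 further: HepG2 hepatoma cells carrying a DRE-driven firefly luciferase reporter; 0% = vehicle wells and 100% = reference agonist wells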
PXR counter: activates human PXR in AHR activator counter-screen. shares compounds with AHR act. cell-based PXR reporter, luciferase luminescence. activation, % at 11.6 µM. hit rate 88% among 2,300; in the data active means activation above about 11%;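 further: human hepatoma DPX-2 cells expressing full-length human PXR; 0% = DMSO and 100% = reference agonist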
Target sequence (O75469 whole entry, looked up): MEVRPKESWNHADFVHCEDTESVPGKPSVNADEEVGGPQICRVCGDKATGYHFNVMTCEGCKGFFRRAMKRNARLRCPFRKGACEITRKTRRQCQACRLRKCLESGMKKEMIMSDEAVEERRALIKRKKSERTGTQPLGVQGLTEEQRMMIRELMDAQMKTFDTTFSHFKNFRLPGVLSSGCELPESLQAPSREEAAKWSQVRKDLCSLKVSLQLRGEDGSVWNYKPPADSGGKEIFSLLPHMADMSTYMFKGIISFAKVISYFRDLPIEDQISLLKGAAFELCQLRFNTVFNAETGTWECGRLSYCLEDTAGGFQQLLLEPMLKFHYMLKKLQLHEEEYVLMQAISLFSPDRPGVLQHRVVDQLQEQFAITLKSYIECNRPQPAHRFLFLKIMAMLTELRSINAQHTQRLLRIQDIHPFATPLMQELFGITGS
* marks the source's active call; other numbers are inactive results; / = not tested or not shown. This is a sample that favours compounds with a hit; in the whole collection about 6.2% have one here.

SMILES	NR3A LBD binder	AHR act	SUMO Mot1 rescue	AI-2 QS modul	H9c2 protect	NTR1 ag	AHR act confirm	PXR counter
CC(=O)Oc1ccccc1/C=C/c1ccc2ccccc2[n+]1C	0	111*	12	6	-9	0	21	14*
Cc1cc(C)n2nc(-c3sccc3-n3cccc3)cc2n1	11*	93*	175	16	3	4	55*	61*
COc1cc(/C=N/NC(=O)c2cccnc2)cc2c1OCO2	-27	88*	-5	17	6	2	78*	/
CC1CCCCC1NC(=O)COC(=O)c1ccc2c(c1)NC(=O)CS2 (stereo not given)	-1	1	-8	/	-8	0	/	/
COc1ccc(OC)c2sc(NC(=O)c3ccc(Cl)s3)nc12	-5	30	-15	7	-20	6	/	/
COc1ccc(-n2nc(C(=O)NCC(=O)NC3CCCCC3)c3ccccc3c2=O)cc1	4	-1	4	44	2	1	/	/
Cc1ccc2nc(-c3ccc(NC(=S)NC(=O)C(C)C)cc3)sc2c1	-5	-2	3	7	-9	0	/	/
CCN(Cc1cc(=O)[nH]c2ccccc12)C(=O)c1ccc(C)cc1	0	8	7	20	0	5	/	/
O=C(Nc1ccc(Br)cc1F)c1cccnc1	3	126*	3	36	6	0	60*	26*
CC(C)c1ccc2[nH]c(O)c(N=NC(=O)c3cccc(S(=O)(=O)Nc4ccccc4Cl)c3)c2c1	7	4	10	6	-3	4	/	/
CCN(CC)Cc1c(C(=O)N/N=C/c2cccs2)nnn1-c1nonc1N	7	-2	23	10	-2	2	/	/
Cc1cccc(-c2nsc(SCC(=O)Nc3ccc4c(c3)OCO4)n2)c1	6	105*	-6	13	-16	8	21	16*
CCCC(=O)Nc1nc(C)c(-c2csc(Nc3ccccc3OC)n2)s1	-6	79*	101	28	-4	2	101*	34*
O=C(CSc1ccccn1)N1CCNC1=O	2	1	-7	/	11	3	/	/
Cc1ccc(NCc2nc3ccccc3n2C)cc1C	0	103*	2	25	-7	1	127*	26*
Cc1ccsc1/C=N/NC(=O)c1c[nH]c2ccccc12	15*	101*	/	34	-5	-5	142*	42*
CNC(=S)N/N=C1\C(=O)c2cccc3cccc1c23	-5	90*	0	19	34	7	114*	39*
Cc1c(C(=O)NCc2ccccc2CN2CCCC2)oc2c(F)cccc12	1	80*	20	/	-7	-1	95*	39*
Cc1ccc(/C(N)=N/OC(=O)c2cccc(F)c2)cc1	9	-1	0	2	-9	1	/	/
CC(=O)c1c(C)[nH]c(C(=O)OCC(=O)Nc2nnc(-c3ccccc3)o2)c1C	-2	0	-11	/	23	-2	/	/
CCOC(=O)/C=C/C(=O)OCC(=O)Nc1c(Cl)cccc1Cl	3	1	38	14	32	2	/	/
C=CCn1cc(/C=N\NC(=O)c2cc3c(ccc4ccccc43)o2)c2ccccc21	5	-1	/	20	16	4	/	/
Clc1ccc2[nH]c3c(NCCCN4CCOCC4)ncnc3c2c1	2	82*	57	15	-5	0	40	37*
Cn1c(/C=N/Nc2nc3ccccc3[nH]2)nc2ccccc21	5	88*	-10	29	-7	4	60*	9
O=C(Nc1ccncc1)Nc1ccncc1	-11	1	240	21	-4	-1	/	/
SMILES	NR3A LBD binder	AHR act	SUMO Mot1 rescue	AI-2 QS modul	H9c2 protect	NTR1 ag	AHR act confirm	PXR counter
COc1ccc(-c2nc(N)ncc2-c2ccccc2OC)c(O)c1	2	5	-5	13	-4	1	/	/
Cc1ccc(-c2nn(-c3ccccc3)cc2C(=O)Nc2cccc(S(=O)(=O)NC3=NCCC3)c2)cc1	/	/	/	/	10	/	/	/
COc1cccc(C2=CC(=O)C[C@H](c3ccc4c(c3)OCO4)C2)c1OC	-1	120*	-2	/	1	-2	109*	148*
COc1ccc(-c2[nH]c(-c3ccccc3)nc2SCC(=O)Nc2nccs2)cc1	-5	109*	-4	/	11	2	78*	42*
Nc1nc(Nc2ccc(Cl)cc2)nc(NCCO)c1[N+](=O)[O-]	-1	111*	3	19	38	1	193*	25*
Cn1cc(/C=N\NC(=O)c2cccs2)c2ccccc21	-2	149*	-21	0	28	3	110*	21*
Cc1ccc(NC(=O)c2oc3ccc(Br)cc3c2C)cc1S(=O)(=O)N1CCOCC1	1	/	/	/	3	/	/	/
Nc1c(C(=O)c2ccc(Cl)cc2)oc2ccccc12	-2	113*	16	6	-8	3	169*	16*
Nc1ccn([C@@H]2O[C@H](CNCc3ccc(Oc4cc(-n5cccn5)ncn4)cc3)[C@@H](O)[C@H]2O)c(=O)n1	/	/	/	/	2	/	/	/
COC(=O)[C@@H](NS(=O)(=O)c1cc(Br)ccc1Br)C(C)C	/	/	/	/	-2	/	/	/
Cc1ccc2nc(N/N=C/c3ccco3)cc(C)c2c1	2	121*	257	3	-17	6	177*	23*
CCC(C)OC(=O)c1[nH]c2c(c1C)C(=O)CC(c1ccc(N(C)C)cc1)C2 (stereo not given)	-9	82*	61	13	-8	2	35	70*
CC(NS(=O)(=O)c1cccc(Cl)c1F)[C@H](O)c1ccccc1 (stereo not given in full)	/	/	/	/	-3	/	/	/
O=C(Nc1ccc(Cl)c(C(F)(F)F)c1)c1ccco1	-4	82*	-1	/	-10	-2	1	6
COc1cccc(NC(=O)N2CCc3ccccc3C2)c1	1	41	-10	-8	-8	-1	/	/
CC(C)(Cc1nc2ccccc2[nH]1)c1nc2ccccc2[nH]1	/	/	/	/	5	/	/	/
O=C(NC(=S)Nc1ccc2c(c1)C(=O)c1ccccc1C2=O)c1ccc(F)cc1	/	25	-16	10	/	-1	/	/
CC(=O)Oc1ccc([C@@H]2COc3c(ccc4c3C=CC(C)(C)O4)C2)c(OC(C)=O)c1	-2	0	289	19	-14	24	/	/
Cc1ccccc1-c1nc(-c2cccnc2)no1	0	107*	-16	7	-9	1	105*	/
Clc1nssc1=Nc1ccccc1	5	/	/	/	-4	/	/	/

Compound activity deposited in PubChem by several laboratories.
